Test [1] in a line: Cell Viability - BJ (AID 421; calls by dose curve;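 also: potency is read from the fitted curve at half-maximal effect; cells exposed to compound for 40 hours at 37 °C before readout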). Particulars: BJ fibroblast viability, qHTS. Summed up: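 Luminescent ATP signal (CellTiter-Glo, 20 min at room temperature) served as the read-out of viable BJ cells after 40 hours of compound treatment. Responses were scaled between DMSO and 100 uM tamoxifen, and AC50 values were obtained by Hill modeling.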
(In general: qHTS replaces the single test concentration by a dilution series.)

Test [2] in a line: Cell Viability - Jurkat (AID 426;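 active = dose-dependent loss of cell ATP signal giving a full or clear fitted curve, ranked by lower potency value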; also: potency is read from the fitted curve at half-maximal effect). Particulars: qHTS. Summed up: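 qHTS, 1536-well; Jurkat E6-1, 5000 cells/well, complete medium; cpd 40 hr, 37 °C; CellTiter-Glo 20 min RT; luminescence. AC50 by Hill fit.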
The nature of test [3]: Cell Viability - Hek293 (AID 427;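 active = compounds whose dose-response curve shows a full or clear partial loss of cell viability, called from curve shape rather than a numeric limit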;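 also: potency is read from the fitted curve at half-maximal effect; cells exposed to compound for 40 hours at 37 °C before reading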). The conditions noted are these: qHTS. The method in brief: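 Luminescent ATP read-out (CellTiter-Glo, 20 min RT) after 40 hr compound exposure at 37 °C in complete medium. Signal normalized to DMSO (basal) and 100 uM tamoxifen (100% inhibition); concentration-response fitted with the standard Hill equation to give AC50.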
Test [4] in a line: Cell Viability - MRC5 (AID 434; calls by dose curve;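 also: potency is read from the fitted curve at half-maximal effect; potency reflects cytotoxicity seen as loss of intracellular ATP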). The conditions noted are these: MRC5 lung fibroblast viability, qHTS. The method in brief: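 qHTS cytotoxicity in human lung fibroblast MRC5 cells; 40 hr treatment, 37 °C; cellular ATP by luciferase luminescence; DMSO = 0%, 100 uM tamoxifen = 100% inhibition; Hill-fit AC50.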
Test [5] in a line: Cell Viability - SK-N-SH (AID 435; calls by dose curve;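 also: potency is read from the fitted curve at half-maximal effect; compound exposure lasted 40 h at 37 °C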). The conditions noted are these: SK-N-SH neuroblastoma cell viability qHTS. The method in brief:
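SK-N-SH human neuroblastoma cells (1500/well) were exposed to compounds in complete medium for 40 h at 37 °C, and intracellular ATP was then measured by CellTiter-Glo luminescence. AC50 was taken from Hill fits, normalized to DMSO and 100 uM tamoxifen.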

Test [6] concerns the target Mitogen-activated protein kinase 10 (Mus musculus) (UniProt Q61831). As to the kind of experiment: JNK3 AlphaScreen Assay (AID 530; active = well fitted curve in either direction with a large enough effect, not every such curve was filed as active;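 also: kinase came from lysate of stimulated human HepG2 cells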; also: potency is read from the fitted curve at half-maximal effect;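 as to activity change, negative = inhibition: signal reports phosphorylation of biotinylated GST-cJun 1-79 at Ser73 with 10 µM ATP; % is scaled to controls: 0 for no effect and ±100 for the full control effect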). The conditions noted are these: JNK3 lysate, c-Jun phosphorylation; series mostly up to 57.1 µM. The method in brief: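 Compound titrations were preincubated 15 minutes at room temperature with substrate, antibody and pre-activated JNK3-containing HepG2 lysate. Reactions were started with 10 uM ATP and stopped with EDTA-containing bead buffer for AlphaScreen detection.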

A short description of test [7]: Cell Viability - HUV-EC-C (AID 542). Also: % is scaled to controls: 0 for no effect and ±100 for the full control effect; nearly all actives have a fitted effect of over 35% in size. Particulars: HUV-EC-C endothelial cell viability, qHTS; series mostly up to 92.2 µM. Summed up: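 qHTS cytotoxicity: HUV-EC-C, 1000 cells/well, 5 hr settle, compound 40 hr 37 °C, CellTiter-Glo, luminescence. AC50 via Hill equation.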
Test [8] can be described thus: Cellular Toxicity (caspase-3) HepG2 (AID 654).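 Also: cells exposed to compound for 16 hours before reading; 0% = DMSO alone and 100% = caspase signal from 100 µM tamoxifen.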 The conditions noted are these: HepG2 caspase-3 activation, luminescence; series mostly up to 92.2 µM. The method in brief: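 Cells plated 5 hr at 37 °C, compound added, incubated 16 hr at 37 °C. Caspase-Glo 3/7 reagent followed, 20 min at room temperature, then luminescence read. Activation scored as signal increase; AC50 from Hill fit.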

The nature of test [9]: Cellular Toxicity (caspase-3) Jurkat (AID 655).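 Also: cells exposed to compound for 16 h at 37 °C before reading.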 Particulars: Jurkat caspase-3 activation, luminescence; series mostly up to 92.2 µM. The method in brief: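 Jurkat cells (5000/well) in complete medium were treated with compounds for 16 hr at 37 °C, then Caspase-Glo 3/7 luminescence was read after 20 min at room temperature. Data normalized to DMSO (basal) and 100 uM tamoxifen (100%); AC50 from Hill fit.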

Test [10] is described as follows: Cell Viability - NIH 3T3 (AID 541).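 Also: plate controls were DMSO alone for no effect and tamoxifen positive control for full effect; nearly all actives have a fitted effect of over 25% in size.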 Particulars: NIH 3T3 cell viability, qHTS; activity change, negative = cytotoxicity: at 92.2 µM (top of the series). Summed up:
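Luminescent ATP signal (CellTiter-Glo) served as the viability read-out after NIH 3T3 cells were exposed to compounds over a concentration range for 40 hr at 37 °C. Hill-equation modelling of concentration-response data gave AC50.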

The nature of test [11]: Cell Viability - H-4-II-E (AID 543). Also: nearly all actives have a fitted effect of over 35% in size. Also: potency is read from the fitted curve at half-maximal effect. The conditions noted are these: H-4-II-E rat hepatoma viability; series mostly up to 92.2 µM. Summed up:
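Luminescent ATP signal (CellTiter-Glo) served as the viability read-out, with cytotoxicity seen as a concentration-dependent ATP drop. Cells were treated for 40 hours in complete medium. AC50 values derive from Hill-equation modelling.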

Test [12] can be described thus: Cell Viability - Renal Proximal Tubule (AID 545).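 Also: 0% = DMSO only and -100% = 100 µM tamoxifen; nearly all actives have a fitted effect of over 40% in size.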 Particulars: renal proximal tubule cells viability, primary cells of rat origin; activity change, negative = cytotoxicity: at 91.7 µM (top of the series). The method in brief: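 Primary rat renal proximal tubule cells (1000/well) were treated with compounds for 40 hr at 37 °C in complete medium. Intracellular ATP was measured by CellTiter-Glo luminescence, and AC50 values came from Hill-equation fits of concentration-response data.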

For test [13], the target named is Cytochrome P450 1A2 (Homo sapiens) (UniProt P05177). As to the kind of experiment: p450-cyp1a2 (AID 410; calls by dose curve; also: potency is read from the fitted curve at half-maximal effect). Particulars: recombinant CYP1A2, luciferin-ME demethylation, luminescence; series mostly up to 57 µM. The method in brief: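 Luminescent readout of luciferin formed from Luciferin-ME by human CYP1A2; data normalized against complete inhibition by 57 uM furafylline. Enzyme 20nM, substrate 100uM at Km, 100mM KPO4 buffer, 60 min reaction at room temperature.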

The nature of test [14]: NFAT Signaling Pathway (AID 444; active = well fitted curve in either direction with a large enough effect, not every such curve was filed as active;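 also: carbachol stimulus at about its EC50 of 1 µM final; % is scaled to controls: 0 for no effect and ±100 for the full control effect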). The conditions noted are these: Jurkat NFAT-bla M1, carbachol, beta-lactamase ratio, 5 h; at 38 µM (top of the series) unless noted. Summed up:
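Read-out: CCF4 FRET ratio (460 nm/530 nm) after 1 h RT dye loading, used for %activity and AC50 from titration series. Cells: Jurkat NFAT-β-lactamase/M1 line, treated with compound plus 1 uM carbachol for 5 h, 37 °C.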

A short description of test [15]: Stat Signaling Pathway (AID 446; active = well fitted curve in either direction with a large enough effect, not every such curve was filed as active;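 also: ME-180 cervical cancer cells given 40 pM IL-6 alongside compound; SIE-controlled beta-lactamase reporter measured as 460/530 nm FRET emission ratio; % is scaled to controls: 0 for no effect and ±100 for the full control effect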). The conditions noted are these: ME-180 (cervical carcinoma) SIE beta-lactamase reporter, IL-6 stimulated, 5 h; at 38 µM (top of the series). The method in brief:
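ME-180 SIE-bla cells; overnight plating; cpd + IL-6 40 pM, 5 h, 37 C; LiveBLAzer 2.5 h RT; 460/530 nm emission ratio. Normalized to 300 pM IL-6 and 125 nM JAK inhibitor controls.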

Test [16] deals with Glucocorticoid receptor (Homo sapiens) (UniProt P04150). As to the kind of experiment: GR-GFP Redistribution (AID 450;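 active = compounds whose dose series gives a full or clear partial fitted curve of increased nuclear translocation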; also: potency is read from the fitted curve at half-maximal effect). The conditions noted are these: U2OS GR-GFP nuclear translocation, laser cytometry, 2 h.
The target of test [17] is 3',5'-cyclic-AMP phosphodiesterase 4B (Homo sapiens) (UniProt Q07343). As to the kind of experiment: qHTS Assay for Inhibitors of PDE-IV (AID 607; active = well fitted activation curve with a large enough effect in the main read-out, with a control signal flat, not every such curve was filed as active; also: % of control where 0% means no effect). The conditions noted are these: HEK293 ACTOne CNG channel cells, membrane potential fluorescence; series mostly up to 22.9 µM. Summed up:
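ACTOne HEK293 cells carry a modified cAMP-gated CNG channel and express endogenous PDE4; plated 1000 cells/well, compounds up to 22.9 uM final. Membrane-potential dye fluorescence (ex 535/em 590) was read; parental cells received 10 uM forskolin + 100 uM RO 20-1724.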

Test [18] addresses Glucocorticoid receptor (Homo sapiens) (UniProt P04150). As to the kind of experiment: GR-EFC Redistribution (AID 451; calls by dose curve; also: potency is read from the fitted curve at half-maximal effect). The conditions noted are these: CHO-K1 GR-EFC translocation, beta-gal luminescence, 2 h. Summed up:
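Translocation of GR-ED fusion to nuclear EA restores b-gal, read by luminescence after 1 h room-temperature detection. Engineered CHO-K1 biosensor cells, 1,000/well, exposed 2 h at 37 C to titrations up to 46 uM final.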

Several values for one entry are separate records, joined by “and”; a condition that tells them apart may be missing. Equal values may be shown once. Results filed as inconclusive are left out. Some structures have more than one record in an assay (separate samples or runs), and their calls can disagree. Activity calls are given as the source filed them. Unless noted, calls follow the shape of the dose curve; as a rule, active = well fitted curve in the direction sought with a large enough effect; inconclusive = small, poorly fitted or top-dose-only effect, or another doubt; inactive = no such curve, though single readings can be large; an effect the other way counts as inactive or inconclusive.

Data on 8 compounds can be found in PubChem BioAssay (NCATS).

Sequence of Glucocorticoid receptor (Homo sapiens) (P04150 whole entry, looked up, the tested form may be a part): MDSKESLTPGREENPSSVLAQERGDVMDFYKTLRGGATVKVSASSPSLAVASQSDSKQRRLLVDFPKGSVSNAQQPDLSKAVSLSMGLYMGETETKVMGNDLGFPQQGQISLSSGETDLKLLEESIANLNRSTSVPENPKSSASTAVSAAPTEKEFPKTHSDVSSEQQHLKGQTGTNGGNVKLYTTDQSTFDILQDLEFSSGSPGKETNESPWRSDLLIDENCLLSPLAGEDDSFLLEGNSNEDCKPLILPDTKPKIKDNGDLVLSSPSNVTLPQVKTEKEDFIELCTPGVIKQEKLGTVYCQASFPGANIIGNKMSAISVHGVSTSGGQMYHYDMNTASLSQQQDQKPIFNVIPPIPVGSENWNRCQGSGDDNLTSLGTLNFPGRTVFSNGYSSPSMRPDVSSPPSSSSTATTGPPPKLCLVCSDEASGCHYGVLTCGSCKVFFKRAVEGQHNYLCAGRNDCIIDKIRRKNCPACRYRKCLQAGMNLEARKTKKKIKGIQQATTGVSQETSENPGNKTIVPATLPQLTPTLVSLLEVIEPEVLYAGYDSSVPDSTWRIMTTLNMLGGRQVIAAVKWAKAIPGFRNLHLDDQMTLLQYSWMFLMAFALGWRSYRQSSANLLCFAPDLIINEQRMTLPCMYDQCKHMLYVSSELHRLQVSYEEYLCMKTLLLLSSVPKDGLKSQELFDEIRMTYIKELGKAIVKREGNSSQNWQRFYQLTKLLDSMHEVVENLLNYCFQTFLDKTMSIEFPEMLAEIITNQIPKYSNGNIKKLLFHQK
Sequence of Cytochrome P450 1A2 (Homo sapiens) (P05177 whole entry, looked up): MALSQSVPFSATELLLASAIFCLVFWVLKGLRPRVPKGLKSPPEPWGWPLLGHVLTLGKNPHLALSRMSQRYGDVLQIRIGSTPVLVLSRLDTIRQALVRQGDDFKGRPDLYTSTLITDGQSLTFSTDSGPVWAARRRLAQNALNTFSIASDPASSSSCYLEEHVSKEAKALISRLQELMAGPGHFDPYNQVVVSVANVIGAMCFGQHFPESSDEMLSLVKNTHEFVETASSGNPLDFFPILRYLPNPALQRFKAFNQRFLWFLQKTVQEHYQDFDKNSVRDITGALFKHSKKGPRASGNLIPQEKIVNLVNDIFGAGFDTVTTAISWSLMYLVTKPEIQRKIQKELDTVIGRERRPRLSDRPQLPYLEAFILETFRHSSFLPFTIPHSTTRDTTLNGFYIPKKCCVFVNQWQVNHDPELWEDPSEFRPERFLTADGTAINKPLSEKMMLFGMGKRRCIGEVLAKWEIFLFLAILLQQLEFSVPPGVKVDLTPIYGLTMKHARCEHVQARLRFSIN
Sequence of 3',5'-cyclic-AMP phosphodiesterase 4B (Homo sapiens) (Q07343 whole entry, looked up): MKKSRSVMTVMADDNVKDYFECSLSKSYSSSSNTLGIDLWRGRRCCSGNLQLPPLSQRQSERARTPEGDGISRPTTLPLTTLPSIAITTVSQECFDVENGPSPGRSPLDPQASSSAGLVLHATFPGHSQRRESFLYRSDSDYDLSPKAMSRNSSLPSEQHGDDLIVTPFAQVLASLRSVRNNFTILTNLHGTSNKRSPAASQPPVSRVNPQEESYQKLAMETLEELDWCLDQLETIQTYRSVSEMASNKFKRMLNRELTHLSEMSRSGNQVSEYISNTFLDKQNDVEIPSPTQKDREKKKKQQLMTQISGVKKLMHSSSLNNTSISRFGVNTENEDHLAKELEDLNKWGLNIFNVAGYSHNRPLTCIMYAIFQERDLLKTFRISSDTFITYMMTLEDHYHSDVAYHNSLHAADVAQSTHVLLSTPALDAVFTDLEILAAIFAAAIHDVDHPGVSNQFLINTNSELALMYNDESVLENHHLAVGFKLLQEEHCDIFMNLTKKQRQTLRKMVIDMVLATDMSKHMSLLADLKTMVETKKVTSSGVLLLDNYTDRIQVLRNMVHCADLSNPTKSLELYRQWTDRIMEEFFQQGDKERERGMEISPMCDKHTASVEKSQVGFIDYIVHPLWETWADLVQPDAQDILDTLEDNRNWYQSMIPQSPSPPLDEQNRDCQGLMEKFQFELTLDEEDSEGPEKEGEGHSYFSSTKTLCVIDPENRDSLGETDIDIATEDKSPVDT

With `Nc1nc2ccc([N+](=O)[O-])cc2s1`, the Potency in test [1], in [2], in test [3], in test [4] and in test [5] was > 92 µM (inactive) throughout. In addition, the Potency result in test [6], in test [7], in test [8] and in test [9] was “inactive” each time.
With `CN(C)CCC(c1ccc(Cl)cc1)c1ccccn1` (centres undefined), the Potency in test [1], in test [2], in [3], in test [4] and in [5] was > 92 µM (inactive) throughout. The Potency result in test [6], in test [10], in test [7], in test [11], in test [8] and in [9] was “inactive” throughout. Besides, the activity change, negative = cytotoxicity in [12] was -6.06% (inactive).
With `CCCCCCCCCCCCCCCCCC(=O)O`, the Potency in test [1], in test [2], in test [3], in test [4] and in test [5] was > 92 µM (inactive) in each case. In addition, the Potency result in test [6], in test [10], in [7], in [11], in test [8] and in test [9] was “inactive” in each case. The activity change, negative = cytotoxicity in [12] is -6.5% (inactive).
In the case of `O=c1cc(-c2ccccc2)oc2ccccc12`, the Potency in test [1], in [2], in test [3], in [4] and in test [5] was > 92 µM (inactive) throughout. For the same compound, the Potency result in [6], in test [7], in test [8] and in test [9] was “inactive” throughout.
Take `N#C/C(=C\c1c[nH]c2ccccc12)C(=O)c1ccc(O)c(O)c1`: the values for the Potency in [13] and in test [16] were 1.26 µM (active) and > 46 µM (inactive), respectively. The activity change, negative = inhibition in test [14] is 0.356% (inactive). For the same compound, the activity, negative = inhibition in [15] was -11% (inactive). In [17], the compound was classed as inactive.
With `Oc1cc2c(cc1O)CN(C(=S)NCCc1ccc(Cl)cc1)CCC2`, the Potency is 12.6 µM (active) and 20 µM (active) in test [13]; > 46 µM (inactive) in [18]; “inactive and 10 µM (active)” in test [6]. The activity change, negative = inhibition in test [14] was -18.1% (inactive). Further, the activity, negative = inhibition in test [15] was 6.62% (inactive). Also, the call in test [17] was inactive.
For the compound `NCCO`, the Potency in test [1], in test [2], in test [3], in [4] and in [5] was > 92 µM (inactive) throughout. The Potency result in test [10], in test [7], in test [11], in test [8] and in test [9] was “inactive” throughout. The activity change, negative = cytotoxicity in test [12] was -3.73% (inactive).
Take `CN(C)c1ccc(N=NS(=O)(=O)O)cc1`: the Potency was > 92 µM (inactive) in test [1]; > 92 µM (inactive) in test [3]; > 92 µM (inactive) in test [4]; > 92 µM (inactive) in test [5]; 0.126 µM (active) in [11]. For the same compound, the Potency entry in [6], in test [7], in test [8] and in [9] was “inactive” in each case. Further, in [12], the activity change, negative = cytotoxicity is 12.3% (inactive).
